Laboratory results taken from PubChem BioAssay (NCATS).
Inconclusive results are not listed. Active and inactive are the calls of the source. Unless noted, calls follow the shape of the dose curve; as a rule, active = well fitted curve in the direction sought with a large enough effect; inconclusive = small, poorly fitted or top-dose-only effect, or another doubt; inactive = no such curve, though single readings can be large; an effect the other way counts as inactive or inconclusive.

Legend:
[1] = target: Lysosomal acid glucosylceramidase (Homo sapiens) (UniProt P04062); assay: Glucocerebrosidase-p2 (AID 348; in the data active = potency below about 10 µM; also: potency is read from the fitted curve at half-maximal effect); details: purified GBA, blue fluorogenic substrate, 40 min
Outline: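 Compounds titrated from 0.6 nM upwards against 0.2 nM enzyme in pH 5.9 citric acid/KH2PO4, taurocholate, tween-20; blue fluorogenic substrate 80 uM, 40 min room temperature, stopped and read Ex 365/Em 440 for AC50.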

[2] = AP1 Signaling Pathway (AID 357; active = well fitted curve in either direction with a large enough effect, not every such curve was filed as active; also: % is scaled to controls: 0 for no effect and ±100 for the full control effect); details: ME-180 AP-1-bla reporter, EGF-induced, beta-lactamase ratio, 5 h; at 7.69 µM (top of the series) unless noted
Outline: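 AP-1-bla ME-180 cells with beta-lactamase reporter under AP-1 response element, stimulated with EC50 EGF; compounds titrated, 5 hours at 37 degrees Celsius. CCF4 read at 460/530 nm ratio; positive and negative modulators judged by AC50.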

[3] = Stat Signaling Pathway (AID 446; active = well fitted curve in either direction with a large enough effect, not every such curve was filed as active;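 also: ME-180 cervical cancer cells given 40 pM IL-6 alongside compound; SIE-controlled beta-lactamase reporter measured as 460/530 nm FRET emission ratio; % is scaled to controls: 0 for no effect and ±100 for the full control effect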); details: ME-180 SIE beta-lactamase reporter, IL-6 stimulated, 5 h; at 7.69 µM (top of the series) unless noted
Outline: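 Reporter line: ME-180 cervical carcinoma, SIE-beta-lactamase. Treatment: compound with 40 pM IL-6, 5 hrs, 37 C, in low-serum OPTI-MEM with 10 mM HEPES pH 7.3. Detection: 460/530 nm fluorescence.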

[4] = target: Glucocorticoid receptor (Homo sapiens) (UniProt P04150); assay: GR-GFP Redistribution (AID 450;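 active = compounds whose dose series gives a full or clear partial fitted curve of increased nuclear translocation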; also: potency is read from the fitted curve at half-maximal effect); details: U2OS GR-GFP nuclear translocation, laser cytometry, 2 h
Sequence of Glucocorticoid receptor (Homo sapiens) (P04150 whole entry, looked up, the tested form may be a part): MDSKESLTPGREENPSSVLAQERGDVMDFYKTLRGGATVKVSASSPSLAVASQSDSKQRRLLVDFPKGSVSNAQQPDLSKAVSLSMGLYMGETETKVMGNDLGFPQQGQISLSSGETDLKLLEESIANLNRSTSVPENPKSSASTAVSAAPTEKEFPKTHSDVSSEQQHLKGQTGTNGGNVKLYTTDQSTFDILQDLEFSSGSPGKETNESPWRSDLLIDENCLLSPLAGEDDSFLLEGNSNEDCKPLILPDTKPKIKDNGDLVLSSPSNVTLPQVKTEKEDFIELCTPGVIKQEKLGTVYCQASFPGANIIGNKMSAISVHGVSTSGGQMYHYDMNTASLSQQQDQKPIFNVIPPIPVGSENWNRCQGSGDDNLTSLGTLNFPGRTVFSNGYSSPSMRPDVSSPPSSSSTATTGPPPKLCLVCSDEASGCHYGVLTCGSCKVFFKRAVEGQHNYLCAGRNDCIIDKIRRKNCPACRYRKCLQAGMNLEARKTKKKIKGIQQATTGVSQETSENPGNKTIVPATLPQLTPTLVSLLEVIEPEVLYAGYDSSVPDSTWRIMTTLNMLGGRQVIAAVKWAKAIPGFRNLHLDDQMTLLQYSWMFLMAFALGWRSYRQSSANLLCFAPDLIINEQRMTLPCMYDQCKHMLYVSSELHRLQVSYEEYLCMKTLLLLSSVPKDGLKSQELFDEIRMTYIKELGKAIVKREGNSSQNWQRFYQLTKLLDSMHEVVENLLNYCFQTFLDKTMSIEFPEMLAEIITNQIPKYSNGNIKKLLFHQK

[5] = target: Glucocorticoid receptor (Homo sapiens) (UniProt P04150); assay: GR-EFC Redistribution (AID 451; calls by dose curve; also: potency is read from the fitted curve at half-maximal effect); details: CHO-K1 GR-EFC translocation, beta-gal luminescence, 2 h
Outline: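 Translocation of GR-ED fusion to nuclear EA restores b-gal, read by luminescence after 1 h room-temperature detection. Engineered CHO-K1 biosensor cells, 1,000/well, exposed 2 h at 37 C to titrations up to 46 uM final.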

[6] = target: Mitogen-activated protein kinase 10 (Mus musculus) (UniProt Q61831); assay: JNK3 AlphaScreen Assay (AID 530; active = well fitted curve in either direction with a large enough effect, not every such curve was filed as active;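 also: kinase came from lysate of stimulated human HepG2 cells; signal reports phosphorylation of biotinylated GST-cJun 1-79 at Ser73 with 10 µM ATP; % is scaled to controls: 0 for no effect and ±100 for the full control effect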); details: JNK3 lysate, c-Jun phosphorylation; series mostly up to 57.1 µM
Outline: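 Compound titrations were preincubated 15 minutes at room temperature with substrate, antibody and pre-activated JNK3-containing HepG2 lysate. Reactions were started with 10 uM ATP and stopped with EDTA-containing bead buffer for AlphaScreen detection.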

[7] = target: 3',5'-cyclic-AMP phosphodiesterase 4B (Homo sapiens) (UniProt Q07343); assay: qHTS Assay for Inhibitors of PDE-IV (AID 607; active = well fitted activation curve with a large enough effect in the main read-out, with a control signal flat, not every such curve was filed as active; also: % of control where 0% means no effect); details: HEK293 ACTOne CNG channel cells, membrane potential fluorescence; series mostly up to 22.9 µM
Sequence of 3',5'-cyclic-AMP phosphodiesterase 4B (Homo sapiens) (Q07343 whole entry, looked up): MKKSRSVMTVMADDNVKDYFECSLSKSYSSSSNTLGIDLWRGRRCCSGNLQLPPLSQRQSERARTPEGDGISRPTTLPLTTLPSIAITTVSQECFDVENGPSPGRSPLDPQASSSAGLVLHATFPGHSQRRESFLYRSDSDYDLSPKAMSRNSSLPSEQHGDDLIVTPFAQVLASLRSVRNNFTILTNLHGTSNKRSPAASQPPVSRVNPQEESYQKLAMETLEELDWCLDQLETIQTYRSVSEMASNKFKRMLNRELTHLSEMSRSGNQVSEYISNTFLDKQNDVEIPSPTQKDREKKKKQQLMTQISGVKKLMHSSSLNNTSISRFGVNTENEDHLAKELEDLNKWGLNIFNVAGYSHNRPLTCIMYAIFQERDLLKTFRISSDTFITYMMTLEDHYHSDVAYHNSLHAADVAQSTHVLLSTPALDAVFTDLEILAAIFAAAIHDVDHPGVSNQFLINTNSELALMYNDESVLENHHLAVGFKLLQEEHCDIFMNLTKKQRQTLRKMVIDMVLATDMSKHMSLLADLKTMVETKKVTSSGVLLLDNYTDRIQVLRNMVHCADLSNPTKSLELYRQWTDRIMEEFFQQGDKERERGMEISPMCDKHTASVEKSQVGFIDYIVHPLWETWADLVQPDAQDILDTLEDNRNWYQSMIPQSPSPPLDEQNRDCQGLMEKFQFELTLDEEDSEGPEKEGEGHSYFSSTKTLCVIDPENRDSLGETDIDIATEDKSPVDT
Outline: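 Cell-based read-out of cAMP via a modified cyclic nucleotide-gated channel and membrane potential dye (535/590 nm) in HEK293 cells expressing PDE4 endogenously. Compounds tested up to 22.9 uM final; 100 uM RO 20-1724 reference.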

[8] = target: Cytochrome P450 1A2 (Homo sapiens) (UniProt P05177); assay: p450-cyp1a2 (AID 410; calls by dose curve;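 also: -100% = full effect of reference inhibitor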); details: recombinant CYP1A2, luciferin-ME demethylation, luminescence; series mostly up to 11.4 µM
Sequence of Cytochrome P450 1A2 (Homo sapiens) (P05177 whole entry, looked up): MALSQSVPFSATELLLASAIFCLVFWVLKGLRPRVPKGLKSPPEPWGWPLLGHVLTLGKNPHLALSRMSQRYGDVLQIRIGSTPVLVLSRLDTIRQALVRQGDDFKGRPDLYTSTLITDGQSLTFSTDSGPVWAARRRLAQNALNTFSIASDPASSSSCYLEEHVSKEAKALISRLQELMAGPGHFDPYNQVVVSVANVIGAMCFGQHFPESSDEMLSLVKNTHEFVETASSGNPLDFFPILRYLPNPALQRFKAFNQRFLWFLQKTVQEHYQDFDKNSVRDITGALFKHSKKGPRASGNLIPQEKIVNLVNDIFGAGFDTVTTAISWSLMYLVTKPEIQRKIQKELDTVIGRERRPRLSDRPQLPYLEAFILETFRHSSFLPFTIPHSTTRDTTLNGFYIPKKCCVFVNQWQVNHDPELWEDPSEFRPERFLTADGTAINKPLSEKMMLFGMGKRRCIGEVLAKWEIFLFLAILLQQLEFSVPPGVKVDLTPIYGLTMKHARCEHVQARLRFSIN
Outline: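 20nM CYP1A2 with 100uM Luciferin-ME (at Km) in 100mM KPO4; compound preincubated 10 min, NADPH regeneration added, 60 min at room temperature. Luciferin quantified by luminescence after detection reagent; normalized to 57 uM furafylline.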

[9] = NFAT Signaling Pathway (AID 444; active = well fitted curve in either direction with a large enough effect, not every such curve was filed as active;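 also: carbachol stimulus at about its EC50 of 1 µM final; % is scaled to controls: 0 for no effect and ±100 for the full control effect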); details: Jurkat NFAT-bla M1, carbachol, beta-lactamase ratio, 5 h; at 7.69 µM (top of the series) unless noted
Outline: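 Read-out: CCF4 FRET ratio (460 nm/530 nm) after 1 h RT dye loading, used for %activity and AC50 from titration series. Cells: Jurkat NFAT-β-lactamase/M1 line, treated with compound plus 1 uM carbachol for 5 h, 37 °C.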

[10] = target: Guanine nucleotide-binding protein G(i) subunit alpha-1 (Homo sapiens) (UniProt P63096); assay: qHTS Assay for Inhibitors of RGS12 GoLoco Motif Activity (Green Fluorophore) (AID 879); details: Galphai1/FITC-RGS12 GoLoco peptide, fluorescence polarization; series mostly up to 57.1 µM;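 also: 0% = labeled peptide with Gαi1 and full inhibition = labeled peptide alone without protein; negative values mean loss of peptide binding seen as reduced polarization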
Sequence of Guanine nucleotide-binding protein G(i) subunit alpha-1 (Homo sapiens) (P63096 whole entry, looked up): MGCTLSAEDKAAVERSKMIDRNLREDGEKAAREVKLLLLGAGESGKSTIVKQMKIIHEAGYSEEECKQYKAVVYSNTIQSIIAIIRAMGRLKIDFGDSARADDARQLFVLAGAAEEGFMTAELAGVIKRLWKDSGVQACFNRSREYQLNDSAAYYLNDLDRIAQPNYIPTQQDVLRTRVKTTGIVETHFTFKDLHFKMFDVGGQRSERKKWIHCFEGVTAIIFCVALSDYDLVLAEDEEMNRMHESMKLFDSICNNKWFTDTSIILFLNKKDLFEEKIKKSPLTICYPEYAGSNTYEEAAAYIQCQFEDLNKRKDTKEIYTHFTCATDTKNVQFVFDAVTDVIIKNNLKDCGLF
Outline: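 Fluorescence polarization assay: 50 nM Gαi1 with 10 nM FITC-labeled RGS12 GoLoco peptide in 10 mM Tris pH 7.5, 150 mM NaCl, 0.1 mM GDP, 0.05% NP40, 10 min at room temperature with compound.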

[11] = target: Cytochrome P450 3A4 (Homo sapiens) (UniProt P08684); assay: qHTS Assay for Activators of Cytochrome P450 3A4 (AID 885); details: recombinant CYP3A4, Luciferin-PPXE luminescence, 60 min; series mostly up to 57.1 µM; also: nearly all actives have a fitted effect of over 65% in size
Sequence of Cytochrome P450 3A4 (Homo sapiens) (P08684 whole entry, looked up): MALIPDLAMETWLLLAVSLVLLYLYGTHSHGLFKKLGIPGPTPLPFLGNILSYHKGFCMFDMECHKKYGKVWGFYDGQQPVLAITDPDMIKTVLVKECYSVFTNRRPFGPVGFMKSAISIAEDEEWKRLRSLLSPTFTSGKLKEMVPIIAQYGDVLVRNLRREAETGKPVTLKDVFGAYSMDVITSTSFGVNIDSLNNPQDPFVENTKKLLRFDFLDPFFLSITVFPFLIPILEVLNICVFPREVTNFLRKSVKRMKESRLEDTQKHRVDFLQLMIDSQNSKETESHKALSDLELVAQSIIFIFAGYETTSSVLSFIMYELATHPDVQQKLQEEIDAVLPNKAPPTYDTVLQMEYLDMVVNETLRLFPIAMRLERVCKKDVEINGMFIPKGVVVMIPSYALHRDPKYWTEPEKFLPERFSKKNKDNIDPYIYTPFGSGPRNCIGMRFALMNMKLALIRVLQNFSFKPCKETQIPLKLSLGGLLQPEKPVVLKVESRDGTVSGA
Outline: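 Signal was normalized against complete inhibition by 57 uM ketoconazole. The reaction used 20nM CYP3A4 with 25uM Luciferin-PPXE, 10-min compound preincubation and a 60-min NADPH-supported step at RT.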

[12] = qHTS Assay for Identification of Small Molecule Agonists for Thrombopoietin (TPO) Signaling Pathway (AID 917); details: TPO signaling pathway reporter cells, agonist qHTS; series mostly up to 38.5 µM; also: % is scaled to controls: 0 for no effect and ±100 for the full control effect
Outline: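 Luminescence from a Glycoprotein IIb promoter–driven luciferase reporter served as read-out in murine Ba/F3 cells carrying the human TPO receptor. Cells, deprived of IL-3 overnight, received compounds with 26 pM TPO and were incubated 24 hrs at 37 C.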

[13] = target: Pyruvate kinase (Leishmania mexicana) (UniProt Q27686); assay: qHTS Validation Assay for Inhibitors of Leishmania Mexicana Pyruvate Kinase (AID 945);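 also: 0% = DMSO only neutral control wells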; details: purified L. mexicana pyruvate kinase, enzyme activity, E451W mutant enzyme; series mostly up to 57.5 µM
Sequence of Pyruvate kinase (Leishmania mexicana) (Q27686 2-499 E452W): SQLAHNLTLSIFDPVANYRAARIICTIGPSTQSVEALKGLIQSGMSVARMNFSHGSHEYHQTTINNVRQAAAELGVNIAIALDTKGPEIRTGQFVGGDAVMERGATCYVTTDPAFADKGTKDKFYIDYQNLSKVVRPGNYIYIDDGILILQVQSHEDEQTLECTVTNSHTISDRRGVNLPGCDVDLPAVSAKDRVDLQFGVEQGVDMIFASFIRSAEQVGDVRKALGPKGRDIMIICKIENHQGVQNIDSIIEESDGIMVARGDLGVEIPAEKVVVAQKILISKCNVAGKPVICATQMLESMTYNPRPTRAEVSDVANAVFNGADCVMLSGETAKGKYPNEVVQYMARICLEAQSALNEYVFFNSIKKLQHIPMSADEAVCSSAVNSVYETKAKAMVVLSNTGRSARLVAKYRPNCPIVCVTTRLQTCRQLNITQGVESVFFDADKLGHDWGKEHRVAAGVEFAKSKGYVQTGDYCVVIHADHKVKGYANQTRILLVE
Outline: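 Eight-point qHTS titrations; enzyme 0.2 nM LmPYK (E451W mutant); substrates 0.5 mM PEP, 0.1 mM ADP; 7 mM MgCl2; 1 h room temperature; PKLight luminescence normalized to neutral control.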

[14] = target: Pyruvate kinase PKM (Homo sapiens) (UniProt P14618); assay: qHTS Assay for Activators of Human Muscle Pyruvate Kinase (AID 954; active = well fitted curve in the direction sought with a large enough effect, not every such curve was filed as active;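 also: 0% = uninhibited enzyme and -100% = no enzyme or full thiadiazolimine inhibition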); details: purified human muscle pyruvate kinase, luciferase-coupled luminescence, 1 h; series mostly up to 57.5 µM
Sequence of Pyruvate kinase PKM (Homo sapiens) (P14618 whole entry, looked up): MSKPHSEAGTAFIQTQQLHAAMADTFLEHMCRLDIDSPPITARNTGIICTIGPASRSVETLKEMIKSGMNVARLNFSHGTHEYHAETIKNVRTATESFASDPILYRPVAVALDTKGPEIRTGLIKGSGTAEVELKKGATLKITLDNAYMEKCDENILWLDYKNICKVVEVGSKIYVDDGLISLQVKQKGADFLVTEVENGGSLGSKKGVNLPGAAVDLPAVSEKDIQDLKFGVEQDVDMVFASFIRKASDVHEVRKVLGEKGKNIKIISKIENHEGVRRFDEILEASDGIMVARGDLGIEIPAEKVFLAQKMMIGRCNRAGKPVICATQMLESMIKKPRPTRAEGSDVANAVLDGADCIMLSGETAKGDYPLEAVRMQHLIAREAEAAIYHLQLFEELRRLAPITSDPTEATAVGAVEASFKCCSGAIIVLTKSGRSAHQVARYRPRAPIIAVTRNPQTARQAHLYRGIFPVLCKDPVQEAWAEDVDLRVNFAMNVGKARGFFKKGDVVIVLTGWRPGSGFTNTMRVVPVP
Outline: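 Human PKM2 activity is measured as ATP generation, detected by luciferase-coupled luminescence. The enzyme (0.1 nM) acts on 0.5 mM PEP and 0.1 mM ADP for 1 h at ambient temperature; data are normalized to uninhibited and full-inhibition wells.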

[15] = target: Alpha-galactosidase (Coffea arabica) (UniProt Q42656); assay: Counterscreen for Glucocerebrosidase Inhibitors: qHTS Assay for Coffee Bean alpha-Galactosidase at pH 4.5 (AID 957); details: purified coffee bean alpha-galactosidase, fluorogenic substrate; series mostly up to 76.9 µM;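 also: plate controls were enzyme alone for no effect and no enzyme for full effect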
Sequence of Alpha-galactosidase (Coffea arabica) (Q42656 whole entry, looked up): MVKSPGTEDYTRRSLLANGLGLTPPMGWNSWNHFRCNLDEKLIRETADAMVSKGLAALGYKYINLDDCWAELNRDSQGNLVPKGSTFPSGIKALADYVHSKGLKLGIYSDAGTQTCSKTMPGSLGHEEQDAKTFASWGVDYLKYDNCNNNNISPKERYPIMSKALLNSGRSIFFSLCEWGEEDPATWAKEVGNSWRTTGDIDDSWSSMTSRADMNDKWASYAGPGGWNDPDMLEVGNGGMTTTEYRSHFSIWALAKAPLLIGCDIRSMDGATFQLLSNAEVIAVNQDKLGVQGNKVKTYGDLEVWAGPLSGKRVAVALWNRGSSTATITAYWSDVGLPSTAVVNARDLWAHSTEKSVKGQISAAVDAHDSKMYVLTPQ
Outline: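 Coffee bean enzyme (2 nM) with 80 uM 4-methylumbelliferyl alpha-D-galactopyranoside in 50 mM citric acid, 0.005% Tween-20, pH 4.5, 20 min at room temperature; compounds 0.7 nM–77 uM. Stopped at pH 10, fluorescence 365/440 nm; AC50 from Hill fits.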

[16] = target: Alpha-galactosidase A (Homo sapiens) (UniProt P06280); assay: Counterscreen for Glucocerebrosidase Inhibitors: qHTS Assay for Human alpha-Galactosidase at pH 4.5 (AID 992); details: purified enzyme, fluorogenic substrate; series mostly up to 76.9 µM; also: 0% is about no effect
Sequence of Alpha-galactosidase A (Homo sapiens) (P06280 whole entry, looked up): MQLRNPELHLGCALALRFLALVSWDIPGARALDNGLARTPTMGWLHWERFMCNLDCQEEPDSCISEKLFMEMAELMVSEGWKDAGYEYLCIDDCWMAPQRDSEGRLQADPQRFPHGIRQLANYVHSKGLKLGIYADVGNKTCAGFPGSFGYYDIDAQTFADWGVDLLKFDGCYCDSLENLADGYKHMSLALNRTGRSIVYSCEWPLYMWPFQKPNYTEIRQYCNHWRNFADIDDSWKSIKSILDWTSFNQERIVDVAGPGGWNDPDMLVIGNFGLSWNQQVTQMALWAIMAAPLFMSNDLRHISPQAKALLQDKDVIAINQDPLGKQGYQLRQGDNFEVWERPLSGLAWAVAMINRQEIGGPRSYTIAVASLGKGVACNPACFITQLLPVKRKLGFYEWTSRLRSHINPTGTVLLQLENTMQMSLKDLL
Outline: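 Quantitative HTS: compounds tested from 0.7 nM up to 77 uM against 2 nM enzyme with 80 uM 4-MU alpha-D-galactopyranoside. The 20 min room-temperature reaction is stopped with 1M NaOH/1M glycine, pH 10.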

[17] = target: alpha-glucosidase (Oryza sativa, rice) (UniProt Q653V4); assay: Counterscreen for Glucocerebrosidase Inhibitors: qHTS Assay for Rice alpha-Glucosidase at pH 5.0 (AID 997); details: rice alpha-glucosidase enzyme activity; series mostly up to 76.9 µM;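 also: 0% = full activity with enzyme and -100% = basal without enzyme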
Outline: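 Rice alpha-glucosidase (4 nM final) with 400 uM 4-methylumbelliferyl-alpha-D-glucopyranoside in citrate buffer pH 5.0, 20 min at room temperature, stopped at pH 10; fluorescence 365/440 nm, compounds 0.7 nM–77 uM, AC50 from Hill fits.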

[18] = target: Alpha-galactosidase (Coffea arabica) (UniProt Q42656); assay: Counterscreen for Glucocerebrosidase Inhibitors: qHTS Assay for Coffee Bean alpha-Galactosidase at pH 5.9 (AID 998); details: coffee bean alpha-galactosidase enzyme assay; series mostly up to 76.9 µM;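 also: plate controls were uninhibited enzyme for no effect and no-enzyme basal signal for full effect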
Outline: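 Compounds were titrated from 0.7 nM to 77 uM against green coffee bean alpha-galactosidase (2 nM) using 80 uM fluorogenic 4-methylumbelliferyl substrate. After 20 min at room temperature, reactions were stopped at pH 10 and read by fluorescence.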

[19] = target: Muscarinic acetylcholine receptor M1 (Rattus norvegicus) (UniProt P08482); assay: qHTS Assay for Antagonists of Acetylcholine Muscarinic M1 Receptor: Measurement of IP-One Response (AID 944); details: CHO-M1 cells, IP-One HTRF, antagonist mode; series mostly up to 46.1 µM; also: nearly all actives have a fitted effect of over 75% in size
Outline: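 CHO cells stably expressing rat M1, pretreated 10 min with compound, then stimulated 30 min with carbachol at EC80 (200 nM) in LiCl-containing buffer pH 7.4; IP1 accumulation read by HTRF competition (665/620 nm).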

CN(C)CCC(C#N)(c1ccccc1)c1ccccc1
inactive: Potency [1] > 11.4 µM | activity change, negative = inhibition [2] 6.93% | activity, negative = inhibition [3] 6.64% | Potency [4] > 46 µM | Potency [5] > 9.22 µM | activity change, negative = inhibition [6] 2.05% [at 11.4 µM] | outcome [7]

C[N+]1(C)CCc2cc3c(cc2[C@@H]1[C@@H]1OC(=O)c2c1ccc1c2OCO1)OCO3
inactive: activity change, negative = inhibition [2] -3.72% [at 38 µM] | Potency [8] | activity change, negative = inhibition [9] -11.8% [at 38 µM] | activity, negative = inhibition [3] 13.3% [at 38 µM] | Potency [4] > 46 µM | Potency [5] > 46 µM | outcome [7] | outcome [10] | Potency [11] | outcome [12] | outcome [13] | outcome [14] | outcome [15] | outcome [16] | outcome [17] | outcome [18]

NC[C@H](O)c1cc(O)c(O)cc1F
inactive: activity change, negative = inhibition [2] -2.42% [at 38 µM] | Potency [8] | activity change, negative = inhibition [9] 4.54% [at 38 µM] | activity, negative = inhibition [3] 10.9% [at 38 µM] | Potency [4] > 46 µM | Potency [5] > 46 µM | outcome [7] | outcome [10] | Potency [11] | outcome [12] | Potency [19] | outcome [13] | outcome [14] | outcome [15] | outcome [16] | outcome [17] | outcome [18]
